# Measured values taken from PMC7862700, “An all-to-all approach to the identification of sequence-specific readers for epigenetic DNA modifications on cytosine”.
# What was measured:
# Test in all cases: DAPPL (digital affinity profiling via proximity ligation, sequencing); 10 mM Tris-HCl pH 7.5, 50 mM NaCl, 1 mM DTT, 4% glycerol, room temperature, 30 min; GST-TFs on glutathione beads, 16-mer random dsDNA library, 0.1% formaldehyde crosslink after washing; high values mean tight binding
# [1] = target: T1, FLI1 (Homo sapiens, UniProt Q01543 1-452); settings: protein: recombinant; tags: N-terminal GST; dsDNA, one strand shown
# T1 sequence: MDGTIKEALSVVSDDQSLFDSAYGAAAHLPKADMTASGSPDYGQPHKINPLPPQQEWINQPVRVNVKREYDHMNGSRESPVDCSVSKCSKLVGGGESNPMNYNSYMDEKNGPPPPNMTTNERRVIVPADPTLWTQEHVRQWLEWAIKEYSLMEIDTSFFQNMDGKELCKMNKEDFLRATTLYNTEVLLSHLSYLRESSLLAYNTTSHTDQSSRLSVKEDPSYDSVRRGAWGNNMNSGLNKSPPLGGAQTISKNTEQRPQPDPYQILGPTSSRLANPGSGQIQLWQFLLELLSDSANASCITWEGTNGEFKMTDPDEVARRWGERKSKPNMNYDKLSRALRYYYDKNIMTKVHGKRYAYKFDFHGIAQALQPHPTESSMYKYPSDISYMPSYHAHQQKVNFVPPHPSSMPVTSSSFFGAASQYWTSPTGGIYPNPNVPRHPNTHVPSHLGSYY
# Summary of the method: (§1)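 Yeast served to express human transcription factors as GST fusions, which were then captured on glutathione beads and labelled with DNA barcodes. Pooled with a tag-only sample, they were incubated with 200 nmole of a 16-mer random double-stranded DNA library for 30 min at room temperature in Tris/NaCl/DTT/glycerol buffer, washed, crosslinked with 0.1% formaldehyde, ligated by proximity, amplified by PCR and sequenced. Dividing each hexamer's read frequency for a factor by its frequency for the tag-only sample gives the binding signal.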
# [2] = target: T2, GABPA (Homo sapiens, UniProt Q06546 1-454); settings: protein: recombinant; tags: N-terminal GST; dsDNA, one strand shown
# T2 sequence: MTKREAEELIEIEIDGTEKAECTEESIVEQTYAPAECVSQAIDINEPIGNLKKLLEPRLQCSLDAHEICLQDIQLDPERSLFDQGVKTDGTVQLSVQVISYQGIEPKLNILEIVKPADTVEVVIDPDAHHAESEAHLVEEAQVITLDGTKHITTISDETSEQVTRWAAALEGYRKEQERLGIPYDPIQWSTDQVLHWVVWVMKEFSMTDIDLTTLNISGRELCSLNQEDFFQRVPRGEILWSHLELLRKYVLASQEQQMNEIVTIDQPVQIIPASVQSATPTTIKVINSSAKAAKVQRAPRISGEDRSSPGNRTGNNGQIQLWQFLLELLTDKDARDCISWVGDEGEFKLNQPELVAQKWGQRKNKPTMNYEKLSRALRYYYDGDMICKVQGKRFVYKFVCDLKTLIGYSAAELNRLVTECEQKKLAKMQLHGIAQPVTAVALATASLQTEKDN
# Summary of the method: as §1
# [3] = target: T3, ERG (Homo sapiens, UniProt P11308 1-479); settings: protein: recombinant; tags: N-terminal GST; dsDNA, one strand shown
# T3 sequence: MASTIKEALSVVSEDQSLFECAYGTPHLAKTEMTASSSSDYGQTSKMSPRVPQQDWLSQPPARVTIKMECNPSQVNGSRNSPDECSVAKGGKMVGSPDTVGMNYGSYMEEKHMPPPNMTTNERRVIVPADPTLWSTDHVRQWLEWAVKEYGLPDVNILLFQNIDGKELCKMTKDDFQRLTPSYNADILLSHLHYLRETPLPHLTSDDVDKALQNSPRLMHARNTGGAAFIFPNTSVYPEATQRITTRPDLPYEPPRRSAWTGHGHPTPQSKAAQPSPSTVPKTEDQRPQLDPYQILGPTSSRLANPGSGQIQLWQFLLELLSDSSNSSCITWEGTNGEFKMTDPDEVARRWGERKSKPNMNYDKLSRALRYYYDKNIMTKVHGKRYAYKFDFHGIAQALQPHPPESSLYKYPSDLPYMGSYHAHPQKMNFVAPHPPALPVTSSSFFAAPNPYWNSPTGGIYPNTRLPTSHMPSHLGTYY
# Summary of the method: as §1
# [4] = target: ELF1 (Homo sapiens, UniProt P32519 1-619); settings: protein: recombinant; tags: N-terminal GST; dsDNA, one strand shown
# Summary of the method: as §1
# [5] = target: T4, EHF (Homo sapiens, UniProt Q9NZC4 1-300); settings: protein: recombinant; tags: N-terminal GST; dsDNA, one strand shown
# T4 sequence: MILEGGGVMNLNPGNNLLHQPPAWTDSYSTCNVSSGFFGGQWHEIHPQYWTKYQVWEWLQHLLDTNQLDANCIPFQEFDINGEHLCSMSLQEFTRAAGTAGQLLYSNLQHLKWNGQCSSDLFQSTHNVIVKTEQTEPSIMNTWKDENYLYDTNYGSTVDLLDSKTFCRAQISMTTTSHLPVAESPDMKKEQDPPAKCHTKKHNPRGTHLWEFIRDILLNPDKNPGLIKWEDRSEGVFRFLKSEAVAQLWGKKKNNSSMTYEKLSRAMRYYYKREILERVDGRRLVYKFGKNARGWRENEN
# Summary of the method: as §1
# [6] = target: SPI1 (Homo sapiens, UniProt P17947 1-270); settings: protein: recombinant; tags: N-terminal GST; dsDNA, one strand shown
# Summary of the method: as §1
# [7] = target: SPIB (Homo sapiens, UniProt Q01892 1-262); settings: protein: recombinant; tags: N-terminal GST; dsDNA, one strand shown
# Summary of the method: as §1
# [8] = target: T5, ELK3 (Homo sapiens, UniProt P41970 1-407); settings: protein: recombinant; tags: N-terminal GST; dsDNA, one strand shown
# T5 sequence: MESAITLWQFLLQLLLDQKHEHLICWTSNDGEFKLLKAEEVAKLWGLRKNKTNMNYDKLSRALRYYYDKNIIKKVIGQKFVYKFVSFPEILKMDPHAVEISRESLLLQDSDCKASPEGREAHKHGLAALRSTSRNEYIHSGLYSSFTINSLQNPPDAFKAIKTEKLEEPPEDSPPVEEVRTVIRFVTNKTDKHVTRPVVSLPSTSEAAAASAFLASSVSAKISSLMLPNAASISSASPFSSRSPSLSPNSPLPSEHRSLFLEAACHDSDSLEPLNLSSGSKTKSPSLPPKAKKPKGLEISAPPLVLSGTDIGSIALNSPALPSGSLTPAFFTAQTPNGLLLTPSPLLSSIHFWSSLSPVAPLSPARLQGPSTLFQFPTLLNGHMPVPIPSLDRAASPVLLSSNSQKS
# Summary of the method: as §1
# [9] = target: T6, FEV (Homo sapiens, UniProt Q99581 1-238); settings: protein: recombinant; tags: N-terminal GST; dsDNA, one strand shown
# T6 sequence: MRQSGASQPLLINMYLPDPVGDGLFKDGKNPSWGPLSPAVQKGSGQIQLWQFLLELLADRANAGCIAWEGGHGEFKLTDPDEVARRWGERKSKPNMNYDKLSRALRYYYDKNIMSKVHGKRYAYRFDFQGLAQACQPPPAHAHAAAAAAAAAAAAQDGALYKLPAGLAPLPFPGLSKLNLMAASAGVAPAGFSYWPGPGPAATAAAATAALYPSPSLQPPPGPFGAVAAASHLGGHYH
# Summary of the method: as §1
# [10] = target: ETV5 (Homo sapiens, UniProt P41161 1-510); settings: protein: recombinant; tags: N-terminal GST; dsDNA, one strand shown
# Summary of the method: as §1
# [11] = target: HSF1 (Homo sapiens, UniProt Q00613 1-529); settings: protein: recombinant; tags: N-terminal GST; chain copies: 3; dsDNA, one strand shown
# Summary of the method: as §1
# [12] = target: T7, SPIC (Homo sapiens, UniProt Q8N5J4 1-248); settings: protein: recombinant; tags: N-terminal GST; dsDNA, one strand shown
# T7 sequence: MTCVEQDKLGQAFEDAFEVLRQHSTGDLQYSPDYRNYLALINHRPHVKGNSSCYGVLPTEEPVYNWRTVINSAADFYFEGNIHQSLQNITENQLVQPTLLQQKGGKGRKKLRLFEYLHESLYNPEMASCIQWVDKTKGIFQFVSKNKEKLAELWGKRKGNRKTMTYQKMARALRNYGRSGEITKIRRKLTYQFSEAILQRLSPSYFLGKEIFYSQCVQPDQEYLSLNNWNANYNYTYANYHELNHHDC
# Summary of the method: as §1
# [13] = target: ELF4 (Homo sapiens, UniProt Q99607 1-663); settings: protein: recombinant; tags: N-terminal GST; dsDNA, one strand shown
# Summary of the method: as §1
# [14] = target: T8, ELK4 (Homo sapiens, UniProt P28324-2 1-405); settings: protein: recombinant; tags: N-terminal GST; dsDNA, one strand shown
# T8 sequence: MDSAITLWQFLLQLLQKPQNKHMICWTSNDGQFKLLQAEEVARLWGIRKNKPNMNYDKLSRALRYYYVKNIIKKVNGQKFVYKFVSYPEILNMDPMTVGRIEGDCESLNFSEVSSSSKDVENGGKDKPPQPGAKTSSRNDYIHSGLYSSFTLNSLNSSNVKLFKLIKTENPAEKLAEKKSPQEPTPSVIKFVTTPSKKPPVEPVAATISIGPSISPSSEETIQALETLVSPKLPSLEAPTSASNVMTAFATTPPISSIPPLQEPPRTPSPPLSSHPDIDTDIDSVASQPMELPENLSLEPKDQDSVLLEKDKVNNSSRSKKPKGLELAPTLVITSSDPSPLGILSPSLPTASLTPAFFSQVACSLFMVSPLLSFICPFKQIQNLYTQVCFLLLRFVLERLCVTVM
# Summary of the method: as §1
# [15] = target: T9, ETV2 (Homo sapiens, UniProt O00321 1-342); settings: protein: recombinant; tags: N-terminal GST; dsDNA, one strand shown
# T9 sequence: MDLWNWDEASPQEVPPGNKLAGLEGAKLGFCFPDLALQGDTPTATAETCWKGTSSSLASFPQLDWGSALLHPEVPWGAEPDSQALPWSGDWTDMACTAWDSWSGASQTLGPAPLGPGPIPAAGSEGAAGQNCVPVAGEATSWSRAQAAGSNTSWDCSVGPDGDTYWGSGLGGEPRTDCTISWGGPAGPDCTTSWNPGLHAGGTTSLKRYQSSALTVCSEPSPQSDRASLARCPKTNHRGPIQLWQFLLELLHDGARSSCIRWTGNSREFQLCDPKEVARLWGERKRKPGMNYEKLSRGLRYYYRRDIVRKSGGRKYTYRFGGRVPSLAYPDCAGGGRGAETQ
# Summary of the method: as §1
# [16] = target: T10, ELF3 (Homo sapiens, UniProt P78545 1-371); settings: protein: recombinant; tags: N-terminal GST; dsDNA, one strand shown
# T10 sequence: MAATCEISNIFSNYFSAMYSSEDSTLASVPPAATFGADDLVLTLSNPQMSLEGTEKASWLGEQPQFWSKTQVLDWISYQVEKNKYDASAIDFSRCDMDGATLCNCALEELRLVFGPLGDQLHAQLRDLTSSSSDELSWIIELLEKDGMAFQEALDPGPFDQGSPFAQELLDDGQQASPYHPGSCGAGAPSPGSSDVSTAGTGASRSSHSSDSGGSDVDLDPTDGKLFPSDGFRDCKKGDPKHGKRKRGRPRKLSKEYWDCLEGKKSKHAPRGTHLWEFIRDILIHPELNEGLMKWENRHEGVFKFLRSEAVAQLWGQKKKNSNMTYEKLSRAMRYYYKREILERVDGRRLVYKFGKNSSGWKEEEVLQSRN
# Summary of the method: as §1
# [17] = target: CRX (Homo sapiens, UniProt O43186 1-299); settings: protein: recombinant; tags: N-terminal GST; dsDNA, one strand shown
# Summary of the method: as §1
# [18] = target: ETV1 (Homo sapiens, UniProt P50549 1-477); settings: protein: recombinant; tags: N-terminal GST; dsDNA, one strand shown
# Summary of the method: as §1
# ELF1, sequence (P32519 whole entry): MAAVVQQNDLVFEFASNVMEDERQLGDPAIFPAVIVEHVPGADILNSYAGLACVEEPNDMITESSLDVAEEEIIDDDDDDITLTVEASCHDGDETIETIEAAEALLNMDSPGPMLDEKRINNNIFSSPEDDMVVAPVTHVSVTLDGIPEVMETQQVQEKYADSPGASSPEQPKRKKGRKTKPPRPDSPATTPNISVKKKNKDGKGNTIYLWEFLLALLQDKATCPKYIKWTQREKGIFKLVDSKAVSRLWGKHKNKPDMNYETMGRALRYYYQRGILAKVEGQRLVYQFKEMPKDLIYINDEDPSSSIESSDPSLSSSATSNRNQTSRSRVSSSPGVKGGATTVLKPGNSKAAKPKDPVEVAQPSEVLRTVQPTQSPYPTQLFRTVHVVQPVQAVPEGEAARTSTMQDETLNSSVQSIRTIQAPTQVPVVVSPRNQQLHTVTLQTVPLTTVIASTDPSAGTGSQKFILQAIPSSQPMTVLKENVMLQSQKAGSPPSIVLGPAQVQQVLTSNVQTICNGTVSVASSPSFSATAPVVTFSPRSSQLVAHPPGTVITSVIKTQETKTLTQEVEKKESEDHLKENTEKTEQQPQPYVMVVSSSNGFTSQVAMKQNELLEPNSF
# ELF4, sequence (Q99607 whole entry): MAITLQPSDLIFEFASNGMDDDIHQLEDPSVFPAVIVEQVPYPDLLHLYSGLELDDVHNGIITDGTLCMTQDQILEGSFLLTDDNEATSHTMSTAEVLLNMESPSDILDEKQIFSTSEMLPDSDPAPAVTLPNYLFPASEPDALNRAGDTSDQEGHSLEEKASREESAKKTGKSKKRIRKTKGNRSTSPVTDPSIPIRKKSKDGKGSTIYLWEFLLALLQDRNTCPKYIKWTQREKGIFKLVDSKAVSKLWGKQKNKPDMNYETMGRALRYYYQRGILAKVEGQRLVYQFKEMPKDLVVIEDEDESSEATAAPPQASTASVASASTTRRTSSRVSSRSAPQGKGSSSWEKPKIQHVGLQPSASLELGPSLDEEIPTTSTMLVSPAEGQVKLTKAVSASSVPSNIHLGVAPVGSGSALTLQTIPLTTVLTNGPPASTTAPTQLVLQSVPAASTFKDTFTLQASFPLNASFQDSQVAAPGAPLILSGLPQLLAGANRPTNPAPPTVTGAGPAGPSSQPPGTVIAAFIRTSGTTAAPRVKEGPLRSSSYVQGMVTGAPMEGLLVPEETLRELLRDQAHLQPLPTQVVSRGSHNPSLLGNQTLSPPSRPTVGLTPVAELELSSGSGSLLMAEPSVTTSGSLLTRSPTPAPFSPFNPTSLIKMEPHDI
# ETV1, sequence (P50549 whole entry): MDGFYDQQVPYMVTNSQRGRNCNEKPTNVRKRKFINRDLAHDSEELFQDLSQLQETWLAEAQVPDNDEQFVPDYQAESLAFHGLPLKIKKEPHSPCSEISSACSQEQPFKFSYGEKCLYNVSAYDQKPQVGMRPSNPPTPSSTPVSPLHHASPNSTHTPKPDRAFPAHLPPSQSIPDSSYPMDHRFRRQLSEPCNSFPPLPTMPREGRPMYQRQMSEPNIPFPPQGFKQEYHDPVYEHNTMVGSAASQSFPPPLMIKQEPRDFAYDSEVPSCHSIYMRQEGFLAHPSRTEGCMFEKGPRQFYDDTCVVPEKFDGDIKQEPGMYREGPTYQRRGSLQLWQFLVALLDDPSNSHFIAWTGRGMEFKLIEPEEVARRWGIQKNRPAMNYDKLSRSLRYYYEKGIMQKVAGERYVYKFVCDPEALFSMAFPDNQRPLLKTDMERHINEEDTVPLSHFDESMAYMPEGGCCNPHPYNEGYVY
# CRX, sequence (O43186 whole entry): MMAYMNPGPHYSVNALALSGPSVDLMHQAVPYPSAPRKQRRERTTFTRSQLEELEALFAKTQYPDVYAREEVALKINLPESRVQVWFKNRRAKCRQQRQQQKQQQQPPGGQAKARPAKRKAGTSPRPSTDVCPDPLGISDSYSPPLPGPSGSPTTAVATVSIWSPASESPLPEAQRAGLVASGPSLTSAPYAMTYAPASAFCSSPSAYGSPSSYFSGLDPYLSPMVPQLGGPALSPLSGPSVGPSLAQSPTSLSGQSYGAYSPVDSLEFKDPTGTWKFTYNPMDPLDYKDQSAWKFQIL
# HSF1, sequence (Q00613 whole entry): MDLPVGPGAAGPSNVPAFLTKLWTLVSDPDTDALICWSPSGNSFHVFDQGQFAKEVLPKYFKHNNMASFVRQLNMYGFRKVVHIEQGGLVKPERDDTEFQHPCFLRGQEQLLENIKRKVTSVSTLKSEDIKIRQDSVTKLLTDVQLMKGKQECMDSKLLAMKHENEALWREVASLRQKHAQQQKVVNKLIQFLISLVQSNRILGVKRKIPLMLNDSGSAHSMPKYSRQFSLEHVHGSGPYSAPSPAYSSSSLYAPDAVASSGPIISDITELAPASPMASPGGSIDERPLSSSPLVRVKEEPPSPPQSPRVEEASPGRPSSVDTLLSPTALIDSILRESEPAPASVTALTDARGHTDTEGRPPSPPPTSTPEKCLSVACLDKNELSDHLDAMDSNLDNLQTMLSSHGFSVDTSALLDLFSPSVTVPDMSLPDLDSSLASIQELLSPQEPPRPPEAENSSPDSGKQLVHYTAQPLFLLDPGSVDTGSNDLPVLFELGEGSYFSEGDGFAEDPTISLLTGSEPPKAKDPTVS
# ETV5, sequence (P41161 whole entry): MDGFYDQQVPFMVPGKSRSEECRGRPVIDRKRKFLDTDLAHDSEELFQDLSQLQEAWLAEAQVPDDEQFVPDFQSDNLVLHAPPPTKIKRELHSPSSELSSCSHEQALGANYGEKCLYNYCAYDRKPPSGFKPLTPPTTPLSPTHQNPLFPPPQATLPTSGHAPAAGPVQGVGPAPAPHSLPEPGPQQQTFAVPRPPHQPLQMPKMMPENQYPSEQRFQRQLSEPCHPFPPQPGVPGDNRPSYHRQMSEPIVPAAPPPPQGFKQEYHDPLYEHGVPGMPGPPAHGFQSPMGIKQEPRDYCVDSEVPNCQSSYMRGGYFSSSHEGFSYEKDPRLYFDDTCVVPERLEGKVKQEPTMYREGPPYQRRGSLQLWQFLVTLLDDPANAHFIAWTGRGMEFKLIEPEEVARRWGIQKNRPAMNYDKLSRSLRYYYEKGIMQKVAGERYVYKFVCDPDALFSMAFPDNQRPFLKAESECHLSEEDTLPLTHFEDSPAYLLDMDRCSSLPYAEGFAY
# SPIB, sequence (Q01892 whole entry): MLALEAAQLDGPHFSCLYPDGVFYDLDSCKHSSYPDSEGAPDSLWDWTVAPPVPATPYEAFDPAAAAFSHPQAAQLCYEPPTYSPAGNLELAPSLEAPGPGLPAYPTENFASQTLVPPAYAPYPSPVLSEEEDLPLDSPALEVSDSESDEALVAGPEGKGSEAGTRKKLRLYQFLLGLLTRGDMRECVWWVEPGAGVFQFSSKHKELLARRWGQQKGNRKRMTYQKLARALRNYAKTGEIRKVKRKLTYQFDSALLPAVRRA
sequence,measurement,setting,value
GAATCT,binding signal,[1],"1.03 fold enrichment (6-mer frequency, TF over GST control)"
same,binding signal,[2],"1.15 fold enrichment (6-mer frequency, TF over GST control)"
same,binding signal,[3],"1.04 fold enrichment (6-mer frequency, TF over GST control)"
same,binding signal,[4],"1.04 fold enrichment (6-mer frequency, TF over GST control)"
same,binding signal,[5],"1.06 fold enrichment (6-mer frequency, TF over GST control)"
same,binding signal,[6],"1.07 fold enrichment (6-mer frequency, TF over GST control)"
same,binding signal,[7],"1.1 fold enrichment (6-mer frequency, TF over GST control)"
same,binding signal,[8],"1.08 fold enrichment (6-mer frequency, TF over GST control)"
same,binding signal,[9],"1.03 fold enrichment (6-mer frequency, TF over GST control)"
same,binding signal,[10],"1.13 fold enrichment (6-mer frequency, TF over GST control)"
same,binding signal,[11],"1.76 fold enrichment (6-mer frequency, TF over GST control)"
same,binding signal,[12],"1.05 fold enrichment (6-mer frequency, TF over GST control)"
same,binding signal,[13],"1.07 fold enrichment (6-mer frequency, TF over GST control)"
same,binding signal,[14],"1.08 fold enrichment (6-mer frequency, TF over GST control)"
same,binding signal,[15],"1.2 fold enrichment (6-mer frequency, TF over GST control)"
same,binding signal,[16],"1.03 fold enrichment (6-mer frequency, TF over GST control)"
same,binding signal,[17],"1.21 fold enrichment (6-mer frequency, TF over GST control)"
same,binding signal,[18],"1.08 fold enrichment (6-mer frequency, TF over GST control)"
